{"source": "PubChem BioAssay AID886", "about": "(National Center for Advancing Translational Sciences (NCATS), 2007)", "note": "Several values for one entry are separate records, joined by “and”; a condition that tells them apart may be missing. Identical values can stand only once. The whole screen tested about 73,000 compounds, of which about 2,500 (3.4%) were called active. Not shown: some 7% with an inconclusive outcome. Many of the other results were omitted from the sample, so actives are more common in it than they were. Values without a mark were called inactive. Calls come from the whole dose curve; as a rule, active = well fitted inhibition curve with a large enough effect; inconclusive = small, poorly fitted or top-dose-only effect; inactive = no such curve, though single readings can be large or run the other way. % is set by controls: 0 for no effect and ±100 for the full control effect; potency is the fitted concentration of half-maximal effect."}
{"molecular_target": "3-hydroxyacyl-CoA dehydrogenase type-2 (Homo sapiens) (UniProt Q99714)", "assay": "qHTS Assay for Inhibitors of HADH2 (Hydroxyacyl-Coenzyme A Dehydrogenase, Type II); note: nearly all actives have a fitted effect of over 60% in size", "details": "recombinant HADH2, NADH fluorescence, beta-hydroxybutyryl-CoA; series mostly up to 57.1 µM; activity change, negative = inhibition: at the top concentration", "description": "Assay Overview: NIH Molecular Libraries Screening Centers Network [MLSCN] NIH Chemical Genomics Center [NCGC] Structural Genomics Consortium [SGC] Grant Number: None HADH2: Hydroxyacyl-Coenzyme A dehydrogenase, type II, was supplied by researchers at the Structural Genomics Consortium, Oxford University lab (PI Udo Oppermann). The mitochondrial enzyme 17-hydroxysteroid dehydrogenase type 10 (HSD17-10) previously classified as type II hydroxyacyl-CoA dehydrogenase (HADH2) catalyzes the NAD+ dependent oxidation of a variety of substrates including acyl-CoAs, androgens and neurosteroids as well as bile acids(Shafqat N, Marschall HU, Filling C, et al. Biochemical Journal. 2003;376(Pt 1):49-60). The role in neurodegeneration by binding to amyloid-peptide led to its identification (Oppermann UC, et al FEBS Letters. 1999;451(3):238-242 and Yan SD, et al. Nature. 1997;389(6652):689-695), and mutations in its gene appear to be causative for 2-methyl-3-hydroxybutyryl-CoA dehydrogenase deficiency (Ofman R, et al. American Journal of Human Genetics. 2003;72(5):1300-1307). The enzyme was produced by E.coli fermentation as His-tagged recombinant for the purpose of X-ray structure determination, and had been mass-spectrometry characterized. Inhibition of HADH2 activity was screened by utilizing beta-hydroxybutyryl coenzyme A as an electron donor and NAD+ as an electron acceptor/cofactor. An increase in the fluorescence intensity due to conversion of NAD+ to NADH was used to measure the enzyme activity.\nAssay Protocol: Buffer: 100 mM Tris-HCl pH 9.0, containing 0.01 % Tween-20. Reagents/Controls: Buffer in columns 3 and 4 as negative control (no enzyme). Substrate/cofactor solution: 1 mM NAD+ and 90 uM beta-hydroxybutyryl coenzyme A (Sigma-Aldrich, St. Louis, MO) final concentrations dispensed throughout the plate. Enzyme: 20 nM HADH2 final concentration in columns 1, 2, 5-48. Column 1 is neutral (100% activity). Column 2 contained titration of apomorphine (Sigma-Aldrich, A 4393, PubChem CID 2215, top concentration 500 uM, then 1:2 dilution in duplicate) Assay Steps: Three uL of enzyme were dispensed to 1536-well Greiner black solid bottom plates. Compounds and controls (23 nL) were transferred via Kalypsys PinTool. The plates were incubated for 15 min at room temperature, and then 1 uL of substrate/cofactor solution was added to start the reaction. The plates were immediately transferred to and read every 30 seconds for 4 min on ViewLux High-throughput CCD imager (Perkin-Elmer) using 360 nm excitation and 450 nm emission fluorescence protocol. The fluorescence intensity difference between the last and the first time points was used to compute reaction progress."}
{"smiles": "COC(=O)N(c1ccc(OC)cc1)P1(=S)OCCC(C)O1", "note": "(stereo not given)", "Potency": "1 µM (active)"}
{"smiles": "c1ccc(CN2CC[C@@]3(CCCNC3)C2)cc1", "activity change, negative = inhibition": "-3.09%"}
{"smiles": "O=C1C2(Cl)C3(Cl)C4(Cl)C(Cl)(Cl)C5(Cl)C3(Cl)C1(Cl)C5(Cl)C24Cl", "note": "(stereo not given)", "Potency": "inactive"}
{"smiles": "Cc1cccc([C@H](C)c2cnc[nH]2)c1C", "activity change, negative = inhibition": "0.0117%"}
{"smiles": "Clc1ccc([C@@H]2C[C@H]3CC[C@@H]2N3)cn1", "activity change, negative = inhibition": "-0.0351%"}
{"smiles": "Clc1ccccc1", "activity change, negative = inhibition": "-7.99%"}
{"smiles": "CCOC(=O)c1c(-c2ccccc2)oc2ccc(OC(=O)N(C)C)cc12", "Potency": "7.94 µM (active)"}
{"smiles": "O=C(O)C(=O)Cc1ccc2c(c1)OCO2", "activity change, negative = inhibition": "-12.9% [at 11.4 µM]"}
{"smiles": "Cc1cc(-c2ccc(N)c(C)c2)ccc1N", "activity change, negative = inhibition": "-17.4%"}
{"smiles": "NC[C@H](O)c1ccc(O)cc1", "Potency": "inactive"}
{"smiles": "C[C@@]12CC[C@H]3[C@@H](CC[C@]4(O)C[C@H](O)CC[C@@]34C=O)[C@]1(O)CC[C@@H]2C1=CC(=O)OC1", "activity change, negative = inhibition": "-3.49% [at 25.6 µM]"}
{"smiles": "N[C@H](Cc1o[nH]c(=O)c1Cl)C(=O)O", "activity change, negative = inhibition": "-1.53%"}
{"smiles": "ClC(Cl)(Cl)c1ccccc1", "Potency": "inactive"}
{"smiles": "CC(C)(c1ccccc1)c1ccc(O)cc1", "activity change, negative = inhibition": "-14.8%"}
{"smiles": "C/C(=C\\C=C/[C@@H](C)C(=O)O)[C@H]1CN[C@H](C(=O)O)[C@@H]1CC(=O)O", "activity change, negative = inhibition": "1.54%"}
{"smiles": "Nc1ccc(Cc2ccc(N)c(Cl)c2)cc1Cl", "activity change, negative = inhibition": "-16.3%"}
{"smiles": "Fc1ccc(C(OCCN2CCN(C/C=C\\c3ccccc3)CC2)c2ccc(F)cc2)cc1", "activity change, negative = inhibition": "-4.71%"}
{"smiles": "CC(C)(O/N=C(\\C(=O)N[C@@H]1C(=O)N2C(C(=O)[O-])=C(C[n+]3ccccc3)CS[C@@H]12)c1csc(N)n1)C(=O)O", "Potency": "7.94 µM (active)"}
{"smiles": "BrC1C(Br)C(Br)C(Br)C(Br)C1Br", "note": "(stereo not given)", "Potency": "25.1 µM (active)"}
{"smiles": "CCCCN1C2CCC1CC(OC(c1ccc(F)cc1)c1ccc(F)cc1)C2", "note": "(stereo not given)", "activity change, negative = inhibition": "3.59%"}
{"smiles": "NCC[Se][Se]CCN", "activity change, negative = inhibition": "1.13% [at 11.4 µM]"}
{"smiles": "COc1ccc(CN2CCN(c3ccccc3F)CC2)c(OC)c1", "activity change, negative = inhibition": "-2.55% [at 11.4 µM]"}
{"smiles": "CC[C@]1(O)C(=O)OCc2c1cc1n(c2=O)Cc2cc3ccccc3nc2-1", "activity change, negative = inhibition": "-8.11%"}
{"smiles": "ClCCBr", "activity change, negative = inhibition": "-7.21%"}
{"smiles": "CC(=O)O[C@H]1CC[C@@]2(C)[C@@H](CC[C@H]3[C@H]2CC(=O)[C@]2(C)[C@@H]3C[C@@H](N3CC3)[C@H]2C(C)=O)C1", "activity change, negative = inhibition": "16.9% [at 11.4 µM]"}
{"smiles": "CC(Cl)Cl", "activity change, negative = inhibition": "-6.68%"}
{"smiles": "C[C@H](Br)C(=O)N[C@H](CO)C(=O)O", "activity change, negative = inhibition": "-0.293% [at 11.4 µM]"}
{"smiles": "O=[N+]([O-])c1ccc(Cl)c(Cl)c1", "Potency": "31.6 µM (active)"}
{"smiles": "CC(=O)c1c(O)c(C)c(O)c(Cc2c(O)c3c(c(C(=O)/C=C\\c4ccccc4)c2O)OC(C)(C)C=C3)c1O", "Potency": "12.6 µM (active) and 1 µM (active)"}
{"smiles": "Nc1ccc([N+](=O)[O-])cc1", "activity change, negative = inhibition": "-6.3%"}
